This note sets out measurements from paper PMC7862700, “An all-to-all approach to the identification of sequence-specific readers for epigenetic DNA modifications on cytosine”.

Assay in all cases: DAPPL (digital affinity profiling via proximity ligation, sequencing); 10 mM Tris-HCl pH 7.5, 50 mM NaCl, 1 mM DTT, 4% glycerol, room temperature, 30 min; GST-TFs on glutathione beads, 16-mer random dsDNA library, 0.1% formaldehyde crosslink after washing; high values mean tight binding
The target of one test is T1, FEV (Homo sapiens, UniProt Q99581 1-238).
T1 sequence: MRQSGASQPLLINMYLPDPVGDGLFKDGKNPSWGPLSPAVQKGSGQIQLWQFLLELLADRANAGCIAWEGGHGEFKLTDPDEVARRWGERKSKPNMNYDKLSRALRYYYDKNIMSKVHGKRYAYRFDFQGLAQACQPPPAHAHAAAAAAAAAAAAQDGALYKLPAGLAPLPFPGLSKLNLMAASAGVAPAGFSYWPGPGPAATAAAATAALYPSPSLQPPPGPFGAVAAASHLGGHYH
Conditions: protein: recombinant; tags: N-terminal GST; dsDNA, one strand shown. An outline of the steps:
(§1)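 Human transcription factors carrying a GST fusion were produced in yeast, bound to glutathione beads, tagged with DNA barcodes and pooled together with a tag-only sample. Each pool was held with 200 nmole of a random double-stranded 16-mer DNA library in Tris/NaCl/DTT/glycerol buffer for 30 min at room temperature, then washed, crosslinked in 0.1% formaldehyde, proximity-ligated with BsaI/T4 ligase (1 h, 37 °C), PCR-amplified and sequenced on an Illumina NextSeq500. Binding signal is the read frequency of each hexamer for a given factor divided by its frequency in the tag-only sample.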

A further test concerns the target ETV5 (Homo sapiens, UniProt P41161 1-510). The note with it: protein: recombinant; tags: N-terminal GST; dsDNA, one strand shown. An outline of the steps: as §1
The target of another test is HSF1 (Homo sapiens, UniProt Q00613 1-529). Conditions: protein: recombinant; tags: N-terminal GST; chain copies: 3; dsDNA, one strand shown. An outline of the steps: as §1
A further test has as its target T2, SPIC (Homo sapiens, UniProt Q8N5J4 1-248).
T2 sequence: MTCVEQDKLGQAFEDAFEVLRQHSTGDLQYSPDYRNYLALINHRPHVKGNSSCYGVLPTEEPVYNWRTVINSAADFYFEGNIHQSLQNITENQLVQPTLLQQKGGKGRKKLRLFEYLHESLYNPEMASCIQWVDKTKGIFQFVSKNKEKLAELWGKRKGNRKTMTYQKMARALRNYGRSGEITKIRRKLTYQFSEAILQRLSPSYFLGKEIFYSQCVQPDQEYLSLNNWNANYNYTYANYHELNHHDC
The note with it: protein: recombinant; tags: N-terminal GST; dsDNA, one strand shown. The method, boiled down: as §1

The target of the next test is ELF4 (Homo sapiens, UniProt Q99607 1-663). Conditions: protein: recombinant; tags: N-terminal GST; dsDNA, one strand shown. The method, boiled down: as §1
The target in another test is T3, ELK4 (Homo sapiens, UniProt P28324-2 1-405).
T3 sequence: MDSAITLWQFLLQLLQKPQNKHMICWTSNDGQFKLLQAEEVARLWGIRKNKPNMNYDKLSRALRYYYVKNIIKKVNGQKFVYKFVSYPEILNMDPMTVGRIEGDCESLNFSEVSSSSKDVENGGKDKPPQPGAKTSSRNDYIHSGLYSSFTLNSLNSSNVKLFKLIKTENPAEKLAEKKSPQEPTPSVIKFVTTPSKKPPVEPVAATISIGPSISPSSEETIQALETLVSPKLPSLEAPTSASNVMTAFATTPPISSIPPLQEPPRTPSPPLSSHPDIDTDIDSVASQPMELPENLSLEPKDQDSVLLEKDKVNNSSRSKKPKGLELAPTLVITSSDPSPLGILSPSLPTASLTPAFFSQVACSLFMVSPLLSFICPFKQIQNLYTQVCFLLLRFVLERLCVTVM
The note with it: protein: recombinant; tags: N-terminal GST; dsDNA, one strand shown. An outline of the steps:
as §1

The next test concerns the target T4, ETV2 (Homo sapiens, UniProt O00321 1-342).
T4 sequence: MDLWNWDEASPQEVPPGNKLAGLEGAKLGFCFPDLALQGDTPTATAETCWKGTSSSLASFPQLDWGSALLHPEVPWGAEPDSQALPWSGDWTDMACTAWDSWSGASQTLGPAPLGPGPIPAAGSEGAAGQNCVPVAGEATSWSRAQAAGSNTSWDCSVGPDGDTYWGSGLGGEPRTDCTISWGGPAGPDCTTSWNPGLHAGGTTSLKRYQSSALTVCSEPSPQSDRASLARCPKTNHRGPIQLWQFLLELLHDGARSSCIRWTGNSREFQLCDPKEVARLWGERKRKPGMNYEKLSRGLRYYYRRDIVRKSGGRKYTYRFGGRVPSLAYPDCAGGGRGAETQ
Conditions: protein: recombinant; tags: N-terminal GST; dsDNA, one strand shown. An outline of the steps: as §1

Another test concerns the target T5, ELF3 (Homo sapiens, UniProt P78545 1-371).
T5 sequence: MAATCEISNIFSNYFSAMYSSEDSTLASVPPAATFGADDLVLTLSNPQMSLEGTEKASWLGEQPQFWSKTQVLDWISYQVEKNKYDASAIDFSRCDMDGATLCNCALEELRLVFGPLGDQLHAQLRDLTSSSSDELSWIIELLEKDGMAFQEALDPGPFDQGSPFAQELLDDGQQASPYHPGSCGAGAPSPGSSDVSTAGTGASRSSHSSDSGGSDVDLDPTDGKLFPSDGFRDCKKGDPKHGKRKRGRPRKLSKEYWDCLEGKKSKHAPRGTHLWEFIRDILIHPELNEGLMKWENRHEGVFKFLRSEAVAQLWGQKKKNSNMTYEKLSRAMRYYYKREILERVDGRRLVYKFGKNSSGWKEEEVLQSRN
The note with it: protein: recombinant; tags: N-terminal GST; dsDNA, one strand shown. The method, boiled down:
as §1

The next test deals with CRX (Homo sapiens, UniProt O43186 1-299). The note with it: protein: recombinant; tags: N-terminal GST; dsDNA, one strand shown. An outline of the steps: as §1
The target in the next test is ETV1 (Homo sapiens, UniProt P50549 1-477). Conditions: protein: recombinant; tags: N-terminal GST; dsDNA, one strand shown. The method, boiled down: as §1
For another test, the target named is T6, ERF (Homo sapiens, UniProt P50548 1-548).
T6 sequence: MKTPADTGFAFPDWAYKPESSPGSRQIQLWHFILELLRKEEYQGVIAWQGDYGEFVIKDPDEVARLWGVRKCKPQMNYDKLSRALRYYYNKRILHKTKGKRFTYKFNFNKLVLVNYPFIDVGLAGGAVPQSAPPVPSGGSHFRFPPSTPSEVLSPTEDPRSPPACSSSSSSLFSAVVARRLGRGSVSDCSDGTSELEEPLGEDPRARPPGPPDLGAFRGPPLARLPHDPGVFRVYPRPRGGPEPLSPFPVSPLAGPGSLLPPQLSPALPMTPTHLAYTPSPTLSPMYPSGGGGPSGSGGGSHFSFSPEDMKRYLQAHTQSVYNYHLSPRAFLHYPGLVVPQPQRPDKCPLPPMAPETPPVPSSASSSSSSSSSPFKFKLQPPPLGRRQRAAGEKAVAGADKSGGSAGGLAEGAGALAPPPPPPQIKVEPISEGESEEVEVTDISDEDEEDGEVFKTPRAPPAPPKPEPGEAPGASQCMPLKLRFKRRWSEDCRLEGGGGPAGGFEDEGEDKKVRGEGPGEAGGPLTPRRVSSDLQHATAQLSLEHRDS
The note with it: protein: recombinant; tags: N-terminal GST; dsDNA, one strand shown. An outline of the steps:
as §1

Another test concerns the target T7, ETV3L (Homo sapiens, UniProt Q6ZN32 1-361).
T7 sequence: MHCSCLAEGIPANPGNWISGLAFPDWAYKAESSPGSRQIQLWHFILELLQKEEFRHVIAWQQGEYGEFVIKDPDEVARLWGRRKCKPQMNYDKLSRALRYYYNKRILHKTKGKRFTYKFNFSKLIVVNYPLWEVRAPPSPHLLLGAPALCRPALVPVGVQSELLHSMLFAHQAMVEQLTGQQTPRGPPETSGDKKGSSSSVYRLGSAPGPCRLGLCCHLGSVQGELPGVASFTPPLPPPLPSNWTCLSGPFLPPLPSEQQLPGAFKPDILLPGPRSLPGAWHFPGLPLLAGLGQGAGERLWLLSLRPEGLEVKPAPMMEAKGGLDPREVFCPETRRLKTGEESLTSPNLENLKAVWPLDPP
Conditions: protein: recombinant; tags: N-terminal GST; dsDNA, one strand shown. An outline of the steps:
as §1

The next test has as its target T8, ETS2 (Homo sapiens, UniProt P15036 1-469).
T8 sequence: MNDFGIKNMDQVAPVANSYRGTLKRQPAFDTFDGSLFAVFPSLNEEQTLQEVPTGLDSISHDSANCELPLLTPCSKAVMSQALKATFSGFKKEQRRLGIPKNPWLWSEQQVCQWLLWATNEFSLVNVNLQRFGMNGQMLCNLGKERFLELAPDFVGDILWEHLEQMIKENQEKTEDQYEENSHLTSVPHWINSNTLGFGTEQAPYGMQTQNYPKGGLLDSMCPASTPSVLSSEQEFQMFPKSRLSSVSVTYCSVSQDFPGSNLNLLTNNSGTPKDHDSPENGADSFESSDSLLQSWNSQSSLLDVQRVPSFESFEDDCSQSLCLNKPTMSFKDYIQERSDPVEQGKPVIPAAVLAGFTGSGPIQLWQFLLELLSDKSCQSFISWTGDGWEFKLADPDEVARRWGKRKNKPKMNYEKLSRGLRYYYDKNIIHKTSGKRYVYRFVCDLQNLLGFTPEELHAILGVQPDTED
Conditions: protein: recombinant; tags: N-terminal GST; dsDNA, one strand shown. The method, boiled down: as §1

The target of another test is T9, SPDEF (Homo sapiens, UniProt O95238 1-335).
T9 sequence: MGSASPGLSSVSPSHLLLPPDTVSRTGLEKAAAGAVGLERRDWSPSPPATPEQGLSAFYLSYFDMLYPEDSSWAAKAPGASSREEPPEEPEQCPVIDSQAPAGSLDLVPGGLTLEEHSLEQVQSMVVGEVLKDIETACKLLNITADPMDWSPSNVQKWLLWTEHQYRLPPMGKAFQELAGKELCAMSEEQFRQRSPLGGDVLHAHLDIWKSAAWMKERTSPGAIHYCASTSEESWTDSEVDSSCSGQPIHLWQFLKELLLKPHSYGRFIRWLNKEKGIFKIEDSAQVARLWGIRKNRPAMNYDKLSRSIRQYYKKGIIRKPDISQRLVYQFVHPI
Conditions: protein: recombinant; tags: N-terminal GST; dsDNA, one strand shown. An outline of the steps: as §1

A further test deals with T10, ETV7 (Homo sapiens, UniProt Q9Y603 1-341).
T10 sequence: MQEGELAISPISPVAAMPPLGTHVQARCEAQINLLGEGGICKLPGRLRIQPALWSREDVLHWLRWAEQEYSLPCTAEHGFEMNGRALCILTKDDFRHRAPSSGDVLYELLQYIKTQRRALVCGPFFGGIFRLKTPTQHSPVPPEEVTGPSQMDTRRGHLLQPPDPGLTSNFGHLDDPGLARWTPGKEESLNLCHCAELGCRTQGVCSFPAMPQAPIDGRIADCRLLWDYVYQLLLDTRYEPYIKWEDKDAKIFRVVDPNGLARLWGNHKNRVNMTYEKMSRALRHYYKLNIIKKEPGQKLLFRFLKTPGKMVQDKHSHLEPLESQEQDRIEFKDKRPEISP
Conditions: protein: recombinant; tags: N-terminal GST; dsDNA, one strand shown. The method, boiled down: as §1

Another test concerns the target T11, ELF5 (Homo sapiens, UniProt Q9UKW6-2 1-255).
T11 sequence: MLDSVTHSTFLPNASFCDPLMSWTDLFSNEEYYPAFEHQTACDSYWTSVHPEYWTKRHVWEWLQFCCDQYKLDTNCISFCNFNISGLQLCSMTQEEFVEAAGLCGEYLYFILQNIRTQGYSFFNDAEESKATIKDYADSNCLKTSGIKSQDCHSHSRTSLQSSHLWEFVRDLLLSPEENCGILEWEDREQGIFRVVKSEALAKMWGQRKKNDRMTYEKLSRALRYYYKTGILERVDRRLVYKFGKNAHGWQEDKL
The note with it: protein: recombinant; tags: N-terminal GST; dsDNA, one strand shown. The method, boiled down:
as §1

The target in the next test is T12, ETV3 (Homo sapiens, UniProt P41162-2 1-143).
T12 sequence: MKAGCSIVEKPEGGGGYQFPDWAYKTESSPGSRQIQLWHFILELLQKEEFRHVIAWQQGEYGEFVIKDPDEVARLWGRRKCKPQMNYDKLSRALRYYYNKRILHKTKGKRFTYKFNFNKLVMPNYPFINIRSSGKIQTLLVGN
The note with it: protein: recombinant; tags: N-terminal GST; dsDNA, one strand shown. The method, boiled down: as §1

The target of the next test is ETV6 (Homo sapiens, UniProt P41212 1-452). Conditions: protein: recombinant; tags: N-terminal GST; dsDNA, one strand shown. The method, boiled down: as §1
ETV6, sequence (P41212 whole entry): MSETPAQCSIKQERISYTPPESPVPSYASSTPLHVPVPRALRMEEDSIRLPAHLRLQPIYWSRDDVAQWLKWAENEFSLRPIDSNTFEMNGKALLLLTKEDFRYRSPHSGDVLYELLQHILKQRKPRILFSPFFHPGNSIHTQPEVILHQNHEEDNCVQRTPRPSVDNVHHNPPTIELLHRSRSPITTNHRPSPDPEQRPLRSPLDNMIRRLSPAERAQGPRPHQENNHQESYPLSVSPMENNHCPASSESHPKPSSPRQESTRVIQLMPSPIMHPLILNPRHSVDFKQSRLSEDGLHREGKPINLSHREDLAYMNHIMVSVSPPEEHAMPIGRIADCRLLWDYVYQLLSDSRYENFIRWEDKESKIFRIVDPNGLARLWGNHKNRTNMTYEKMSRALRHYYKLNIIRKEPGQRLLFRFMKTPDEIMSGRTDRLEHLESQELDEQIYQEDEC

ETV1, sequence (P50549 whole entry): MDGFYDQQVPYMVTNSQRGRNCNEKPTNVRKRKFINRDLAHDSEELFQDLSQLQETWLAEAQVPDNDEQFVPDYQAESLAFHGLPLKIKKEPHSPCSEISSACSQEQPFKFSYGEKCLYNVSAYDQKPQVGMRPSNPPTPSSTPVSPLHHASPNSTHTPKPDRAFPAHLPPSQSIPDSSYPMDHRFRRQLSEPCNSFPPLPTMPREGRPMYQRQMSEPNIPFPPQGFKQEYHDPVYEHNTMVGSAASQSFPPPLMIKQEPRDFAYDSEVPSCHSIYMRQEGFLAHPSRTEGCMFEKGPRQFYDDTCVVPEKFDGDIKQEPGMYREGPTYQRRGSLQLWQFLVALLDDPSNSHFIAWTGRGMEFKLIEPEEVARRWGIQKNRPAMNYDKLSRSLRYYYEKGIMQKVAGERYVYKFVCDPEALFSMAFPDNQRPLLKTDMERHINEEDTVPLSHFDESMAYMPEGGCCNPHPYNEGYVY
ETV5, sequence (P41161 whole entry): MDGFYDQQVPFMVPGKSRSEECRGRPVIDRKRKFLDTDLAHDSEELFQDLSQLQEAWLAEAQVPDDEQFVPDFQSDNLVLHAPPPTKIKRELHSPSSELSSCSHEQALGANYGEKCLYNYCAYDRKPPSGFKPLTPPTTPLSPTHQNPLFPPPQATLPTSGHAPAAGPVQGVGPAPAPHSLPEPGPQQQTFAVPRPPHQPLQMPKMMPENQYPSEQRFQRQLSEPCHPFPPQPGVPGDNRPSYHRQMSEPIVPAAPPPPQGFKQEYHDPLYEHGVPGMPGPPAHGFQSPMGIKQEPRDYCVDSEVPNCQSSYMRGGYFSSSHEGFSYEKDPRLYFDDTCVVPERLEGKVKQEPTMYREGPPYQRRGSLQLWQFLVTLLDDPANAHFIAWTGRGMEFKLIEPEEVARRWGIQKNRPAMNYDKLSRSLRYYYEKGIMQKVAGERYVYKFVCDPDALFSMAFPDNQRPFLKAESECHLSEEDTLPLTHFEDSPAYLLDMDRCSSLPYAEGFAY
HSF1, sequence (Q00613 whole entry): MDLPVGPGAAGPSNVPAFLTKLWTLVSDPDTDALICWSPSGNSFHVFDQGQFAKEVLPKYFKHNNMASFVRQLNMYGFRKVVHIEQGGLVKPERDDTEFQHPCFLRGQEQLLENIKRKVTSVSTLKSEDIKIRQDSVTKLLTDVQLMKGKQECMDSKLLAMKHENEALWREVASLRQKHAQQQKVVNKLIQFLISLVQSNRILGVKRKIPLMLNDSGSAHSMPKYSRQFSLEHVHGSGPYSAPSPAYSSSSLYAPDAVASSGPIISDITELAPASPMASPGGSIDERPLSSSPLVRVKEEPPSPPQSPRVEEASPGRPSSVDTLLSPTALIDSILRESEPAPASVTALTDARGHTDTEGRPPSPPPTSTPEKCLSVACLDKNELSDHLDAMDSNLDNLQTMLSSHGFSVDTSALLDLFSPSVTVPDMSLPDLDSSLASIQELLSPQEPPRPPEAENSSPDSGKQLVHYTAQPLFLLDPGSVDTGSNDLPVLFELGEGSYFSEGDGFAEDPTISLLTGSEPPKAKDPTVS
CRX, sequence (O43186 whole entry): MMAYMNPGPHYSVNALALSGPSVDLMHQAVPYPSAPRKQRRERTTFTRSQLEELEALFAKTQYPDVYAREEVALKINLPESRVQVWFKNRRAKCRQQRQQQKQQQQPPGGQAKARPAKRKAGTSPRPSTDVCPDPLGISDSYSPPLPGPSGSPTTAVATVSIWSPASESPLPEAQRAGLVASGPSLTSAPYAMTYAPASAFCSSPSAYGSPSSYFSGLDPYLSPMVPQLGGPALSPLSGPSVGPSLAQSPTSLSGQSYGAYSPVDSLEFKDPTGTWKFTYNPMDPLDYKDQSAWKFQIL
ELF4, sequence (Q99607 whole entry): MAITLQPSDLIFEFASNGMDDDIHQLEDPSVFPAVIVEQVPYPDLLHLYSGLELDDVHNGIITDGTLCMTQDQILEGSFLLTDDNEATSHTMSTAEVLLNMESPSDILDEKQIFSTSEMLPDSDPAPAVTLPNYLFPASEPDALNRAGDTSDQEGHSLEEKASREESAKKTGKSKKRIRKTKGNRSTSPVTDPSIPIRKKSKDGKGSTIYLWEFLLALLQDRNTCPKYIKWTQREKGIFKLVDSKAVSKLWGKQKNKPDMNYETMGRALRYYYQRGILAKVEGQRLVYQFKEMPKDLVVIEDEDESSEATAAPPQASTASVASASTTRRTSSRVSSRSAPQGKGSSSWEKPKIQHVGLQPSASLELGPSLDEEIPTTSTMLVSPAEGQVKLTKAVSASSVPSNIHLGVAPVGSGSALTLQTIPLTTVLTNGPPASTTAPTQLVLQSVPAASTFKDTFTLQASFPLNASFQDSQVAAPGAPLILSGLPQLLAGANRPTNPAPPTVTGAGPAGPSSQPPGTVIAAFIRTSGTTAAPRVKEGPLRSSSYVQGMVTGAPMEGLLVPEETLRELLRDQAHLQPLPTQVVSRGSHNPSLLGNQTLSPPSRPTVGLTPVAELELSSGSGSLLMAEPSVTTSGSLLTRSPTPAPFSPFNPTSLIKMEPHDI

On to TCTAAT, for which the binding signal is 1.16 fold enrichment (6-mer frequency, TF over GST control) with FEV; 1.17 fold enrichment (6-mer frequency, TF over GST control) with ETV5; 1.73 fold enrichment (6-mer frequency, TF over GST control) with HSF1; 1.26 fold enrichment (6-mer frequency, TF over GST control) in the test with SPIC; 1.21 fold enrichment (6-mer frequency, TF over GST control) in the test with ELF4; 1.18 fold enrichment (6-mer frequency, TF over GST control) with ELK4. In addition, the binding signal in the test with ETV2 was 1.22 fold enrichment (6-mer frequency, TF over GST control); with ELF3, 1.16 fold enrichment (6-mer frequency, TF over GST control); with CRX it was 2.37 fold enrichment (6-mer frequency, TF over GST control); in the test with ETV1 it was 1.26 fold enrichment (6-mer frequency, TF over GST control); with ERF, 1.26 fold enrichment (6-mer frequency, TF over GST control); with ETV3L, 1.14 fold enrichment (6-mer frequency, TF over GST control). Also, the binding signal with ETS2 is 1.21 fold enrichment (6-mer frequency, TF over GST control); in the test with SPDEF, 1.21 fold enrichment (6-mer frequency, TF over GST control); in the test with ETV7 it was 1.07 fold enrichment (6-mer frequency, TF over GST control); in the test with ELF5, 1.11 fold enrichment (6-mer frequency, TF over GST control); in the test with ETV3 it was 1.05 fold enrichment (6-mer frequency, TF over GST control); in the test with ETV6, 1.2 fold enrichment (6-mer frequency, TF over GST control).
